# Screening data deposited in PubChem by National Center for Advancing Translational Sciences (NCATS).
# Most compounds without a hit are left out; they make up all but 12% or so of the library.
# Pf growth 96h: inhibits malaria parasite growth, 96 h; Potency, µM (doses to about 28.7 µM), without a hit: at the highest dose activity change, negative = inhibition, usual class: inhibitors; AID 504834; 6.9% of 320,000 active; P. falciparum luciferase reporter growth, 96 h; further: on the % scale 0 is the no-effect control and ±100 the full control effect
#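 Two-generation exposure (96 h) targets delayed-death phenotype. Reporter parasites carrying integrated firefly luciferase, in red cells at 2% hematocrit and 0.05% parasitemia final, kept at 37 C, 5% CO2; luminescence loss indicates inhibition.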
# HCV inhibitor: inhibitors of hepatitis C virus infection. Huh7.5.1 HCVcc-Cre infection, luciferase reporter, 44 h. Potency, µM (doses to about 41.8 µM), without a hit: top-dose activity change, negative = inhibition, most hits filed as inhibitors. 3.4% of 340,000 active. AID 651820; further: on the % scale 0 is the no-effect control and ±100 the full control effect
#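 Luciferase read-out (15 sec integration) after a 15 min room-temperature substrate step quantifies HCVcc-Cre infection. Cells, 1,000 per well, had compound added 4 h post-plating, then virus at ~0.5 moi, and were cultured 44 h.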
# SARS PLP yeast: inhibitors of SARS-CoV papain-like protease in yeast. Potency, µM (series often up to 32.9 µM), inactives show at the top dose activity, positive = growth rescue, hits mostly activators. S. cerevisiae expressing SARS-CoV PLpro, growth rescue. 0.19% of 330,000 active; calls by dose curve; further: 0% is about no effect; nearly all actives have a fitted effect of over 55% in size
# Pf growth 48h: inhibits P. falciparum growth in the first generation, 48 h | P. falciparum luciferase growth in erythrocytes, 48 h | Potency, µM (series often up to 28.7 µM), without a hit: at the highest dose activity change, negative = inhibition, usual class: inhibitors | 5.9% of 310,000 active; further: on the % scale 0 is the no-effect control and ±100 the full control effect
#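 Here the parasites carry a stable luciferase gene and grow inside erythrocytes in Albumax-based RPMI medium with compound for one erythrocytic cycle. Activity is scored as loss of luminescent signal.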
# NS1 inh: blocks influenza NS1 protein function; 0.4% of 270,000 active; Potency, µM (top dose mostly 46.1 µM), for inactives: at the top dose activity, positive = more growth; AID 2326; calls by dose curve; further: actives are rising curves; nearly all actives have a fitted effect of over 50% in size
#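 In this qHTS, NS1 from influenza A is expressed in budding yeast, where it slows growth. Cells are switched from glucose to 2% galactose medium (pH 6.0, -URA), treated with compound, and growth recovery is read at OD600.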
# AMA1 RON2 block: inhibitors of Plasmodium falciparum AMA1-RON2 interaction; AlphaScreen AMA1-biotinylated RON2 peptide binding; Potency, µM (doses to about 58.2 µM), for the others: top-dose activity change, negative = inhibition, most hits filed as inhibitors; 0.2% of 360,000 active;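 further: 0% = vehicle wells and -100% = peptide control; nearly all actives have a fitted effect of over 45% in size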
#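 AMA1 (3D7) with his tag at 25 nM final met compounds first, then biotinylated RON2 peptide at 25 nM; detection used donor plus acceptor beads, 10 µg/mL apiece, read by AlphaScreen after 30 min at room temperature.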
# An asterisk follows results filed as active; i = inactive; ? = inconclusive; . = not tested or not shown; ! = repeats disagree; [ ] = another dose, or the depositor's remark. Unless noted, the call rests on the fitted dose curve; in most records, active means well fitted curve in the direction sought with a large enough effect; inconclusive means small, poorly fitted or top-dose-only effect, or another doubt; inactive means no such curve, though single readings can be large; an effect the other way counts as inactive or inconclusive. Potency means the concentration at half of the fitted maximal effect.
SMILES,Pf growth 96h,HCV inhibitor,SARS PLP yeast,Pf growth 48h,NS1 inh,AMA1 RON2 block
CN(C(=O)COc1cc(=O)n(C)c2ccccc12)c1ccc(Br)cc1,10.4µM*,8.1%,4.4%,?,-38.0%,-11.5%
COc1cnc(-c2ccccc2)nc1Sc1ccccc1,?,12.6µM*,-4.5%,-7.0%,.,11.7%
CCCCNC(=O)C[C@@H]1C[C@@]2(C(=O)OCC)CCCC=C2N(Cc2ccc3c(c2)OCO3)C1=O,.,.,.,.,.,-4.0%
CN(C)c1ccc(/C=C(/NC(=O)c2ccccc2)C(=O)N/N=C/c2ccc([N+](=O)[O-])c(O)c2)cc1,5.22µM*,?,-1.6%,13.1µM*,?,-16.6%
CCOC(=O)C1CCCN(C(=S)Nc2cccc(Cl)c2)C1 (centres undefined),i,-10.2%,6.1%,10.0%,-4.7%,0.0%
CCOc1cc(/C=N/NS(=O)(=O)c2ccccc2)ccc1OS(=O)(=O)c1ccc(C)cc1,?,-8.3%,6.2%,.,20.5%,-4.0%
CN(C)CCNC(=O)Cn1ccc2cc(S(=O)(=O)N3CCCCCC3)ccc21,-4.3%,-1.4%,?,?,-3.6%,-0.7%
COc1ccc(-c2cc(C(=O)OCc3ccccn3)c3ccccc3n2)cc1,?,?,-8.9%,?,-2.3%,-4.3%
O=C(c1ccccc1)N1CCN(c2ccc([N+](=O)[O-])cc2-n2cccc2)CC1,-8.3%,?,-3.4%,-6.8%,-2.4%,?
O=C(COC(=O)/C=C/c1ccccc1[N+](=O)[O-])NNC(=O)c1ccc(F)cc1,5.2%,20.1%,-5.4%,10.8%,.,60.6%
COC(=O)c1ccc(-c2sc3nc(N4CCOCC4)c4c(c3c2N)CCCC4)o1,9.28µM*,?,-5.4%,9.1%,11.9%,12.2%
COc1ccc(-c2nnn(Cc3ccccc3F)n2)cc1,7.3%,11.2µM*,-21.9%,336.3%,-2.4%,25.6%
CCCOC(=O)C(C)n1cnc2scc(-c3ccc(C)cc3)c2c1=O (centres undefined),46.2%,22.4µM*,-8.0%,?,-16.6%,-4.6%
COc1ccc(/C(O)=C2/C(=O)C(=O)N(c3ncccn3)C2c2ccc(C(C)(C)C)cc2)cc1 (centres undefined),-17.0%,.,4.5%,16.6%,.,.
O=C(CSc1ccccn1)N1CCNC1=O,.,9.4%,-0.6%,.,.,13.7%
O=C1CC(c2ccco2)CC(O)=C1C=NCCN1CCNCC1 (centres undefined),-9.6%,15.8%,2.9%,-4.2%,7.3%,57.9%
CC(NC(=O)/C=C/c1ccco1)c1nc2ccccc2n1Cc1cccc(Cl)c1 (centres undefined),?,?,-4.3%,13.1µM*,12.4%,17.8%
CCOC(=O)[C@@H]1[C@H]2COc3ccc(Br)cc3[C@@H]2N2C(=O)N(c3ccc(Br)cc3)C(=O)[C@@]12C,.,-8.0%,-3.7%,.,.,-2.1%
CCOC(=O)C1=C(N)Oc2cc(C)n(CCc3ccc(OC)c(OC)c3)c(=O)c2C1c1cccnc1 (centres undefined),10.4µM*,-10.4%,2.8%,2.33µM*,-33.1%,0.2%
Cc1ccc(CN2C(=O)S/C(=C\c3ccccc3OCC(=O)O)C2=O)cc1,5.22µM*,3.2%,19.7%,4.8%,3.7%,-1.6%
CCNc1nc(SCC(N)=O)nc2sc3c(c12)CCN(C)C3,1.04µM*,19.8%,0.0%,?,5.0%,-11.4%
O=C(Nc1ccccn1)c1ccc(-c2ccccc2)cc1,-76.1%,10µM*,-12.2%,118.5%,-17.3%,-7.7%
COc1ccc(C(C)C)cc1S(=O)(=O)N1CCC(C(=O)N2CCN(C)CC2)CC1,-16.5%,-11.7%,1.1%,26.9%,4.5%,-8.8%
CC(C)Oc1ccc(N2CC(C(=O)Nc3ccc4c(c3)OCO4)CC2=O)cc1 (centres undefined),14.7µM*,-17.5%,0.6%,.,-0.5%,2.5%
COc1ccc(C2=NN(C(=O)c3cccs3)C(c3ccccc3O)C2)cc1 (centres undefined),?,?,-7.1%,10.4µM*,.,1.0%
SMILES,Pf growth 96h,HCV inhibitor,SARS PLP yeast,Pf growth 48h,NS1 inh,AMA1 RON2 block
COc1ccc(CCNC(=O)COc2ccc(N(C)S(=O)(=O)c3ccc(Cl)cc3)cc2)cc1,?,7.08µM*,-0.8%,?,-5.8%,-1.4%
Cc1noc(C)c1COC(=O)c1csc2c1CCC(C)C2 (centres undefined),?,?,-7.7%,11.7µM*,.,-8.3%
O=C1NCCNC1(c1c[nH]c2ccccc12)C(F)(F)F (centres undefined),1.04µM*,14.8%,-0.4%,.,0.1%,-1.3%
CCOC(=O)C1(Cc2cccc(OC)c2)CCCN(CCO)C1 (centres undefined),?,3.1%,0.6%,-18.9%,9.3%,0.8%
COc1ccc(OC)c(S(=O)(=O)N2CCN(c3c(C)cccc3C)CC2)c1,4.65µM*,-5.6%,-8.1%,?,-43.8%,-7.2%
CCOC(=O)COc1coc(CN2CCN(c3ccccc3)CC2)cc1=O,?,17.0%,-6.5%,9.8%,13.7%,7.9%
Cc1ccc2[nH]c(CNC(=O)c3ccc(F)cc3)cc2c1,-12.3%,-1.1%,3.4%,-6.1%,20.3%,4.7%
O=C(COC(=O)c1cccc(C(=O)OCC(=O)NC2CC2)n1)NC1CC1,5.4%,28.6%,-4.0%,12.1%,.,37.2%
COc1ccc(CN2C(=O)C(CC(C)C)Nc3ncnc(N4CCN(c5ccccc5)CC4)c32)cc1 (centres undefined),11.7µM*,?,1.5%,2.62µM*,.,-18.7%
O=C(CN1C(=O)NC(c2ccccc2)(c2ccccc2)C1=O)c1c[nH]c2ccccc12,-10.3%,.,-0.5%,11.7µM*,?,.
CC(=O)c1ccc(N2CCN(S(=O)(=O)c3ccc4c(c3)NC(=O)CO4)CC2)cc1,?,2.1%,-7.2%,18.2%,-0.8%,3.2%
CSCCC(NC(=O)COc1ccccc1)C(=O)NCCOc1ccccc1 (centres undefined),-21.6%,16.1%,6.6%,0.4%,.,-2.5%
CCOC(=O)c1c(C)n(C)c2ccc(OC)c(NC(=O)CN3CCC(C(=O)OCC)CC3)c12,3.29µM*,-17.7%,-0.8%,?,2.4%,10.6%
CCn1c2ccc(F)cc2c2nnc(SCCN3CCCCC3)nc21,?,14.1µM*,0.0%,?,-5.0%,2.9%
O=C1CCC(c2ccc3c(c2)CCC3)=NN1,21.2%,?,1.3%,44.7%,-1.0%,-2.2%
Cc1ccc(S(=O)(=O)c2ccc([N+](=O)[O-])cn2)cc1,?,?,-11.8%,?,-94.1%,-1.1%
CCOC(=O)C1CCN(C(=O)CCn2c(=O)c3cccn3c3cccnc32)CC1,?,10.6%,1.1%,?,3.6%,11.7%
Nc1cccc2c(=O)c3ccccc3[nH]c12,1.85µM*,?,0.5%,1.85µM*,-12.6%,18.5%
CCC(C)(C)NC(=O)C(c1ccccc1Cl)N(C(=O)CCC(=O)Nc1cc(C)on1)c1ccc(NC(C)=O)cc1 (centres undefined),-0.8%,-2.0%,2.0%,-52.1%,22.8%,4.7%
CCC(c1nnnn1CCOC)N1CCN(c2cccc(C(F)(F)F)c2)CC1 (centres undefined),2.33µM*,8.5%,0.4%,?,?,-7.4%
O=C(CN1C(=O)C(=O)N(C2CCCC2)C1=O)Nc1ccc([N+](=O)[O-])cc1,3.9%,8.2%,-2.7%,-29.7%,.,-2.9%
